In PubChem BioAssay (Tox21):
Inconclusive results are not listed. A call without a number means that no potency is given here. Active and inactive are the calls of the source. The call rests on the fitted dose curve; in most records, active means well fitted cell-killing curve with a large enough effect in the repeat runs; inconclusive means weak or mixed curves; inactive means no such curve, though single readings can be large or run the other way. Starred links: 1 amine or outer side, 2 acyl side, 3 side chain; linkers in the order of their positions; H or OH if unused. Positions of bridges follow the written chain, without caps; N, C: chain ends. Non-standard residues stand in square brackets, D forms with d. Residues, ends and D or L forms follow the SMILES beside them. *: point of attachment. X5 = NC1=N[C@@H]([C@H](N[*:1])C(=O)[*:2])C[C@H](O)N1; ΔAla(Z-3-ureido) = NC(=O)N/C=C(\N)C(=O)O; β3hOrn = NCCC[C@H](N)CC(=O)*; Dap = NC[C@H](N)C(=O)O
Potency means the concentration at half of the fitted maximal effect.

Test: qHTS assay to identify small molecule antagonists of the androgen receptor (AR) signaling pathway - cell viability counter screen (AID 743033; further: nearly all actives have a fitted effect of over 45% in size)
Conditions: AR-bla HEK293 viability, CellTiter-Glo luminescence, 16 h; series mostly up to 58.5 µM
Excerpt: National Center for Advancing Translational Sciences [NCATS]
NIH Chemical Genomics Center [NCGC]
U.S. Environmental Protection Agency [EPA]
National Institutes of Environmental Health Sciences [NIEHS]
National Toxicology Program [NTP]
U.S. Food and Drug Administration [FDA]
Androgen receptor (AR), a nuclear hormone receptor, plays a critical role in AR-dependent prostate cancer and other androgen related diseases. Endocrine disrupting chemicals (EDCs) and their interactions with steroid hormone receptors like AR may cause disruption of normal endocrine function as well as interfere with metabolic homeostasis, reproduction, developmental and behavioral functions. To identify the compounds that inhibit AR signaling, GeneBLAzer AR-UAS-bla-GripTite cell line (Invitrogen, Carlsbad, CA, USA) containing a beta-lactamase reporter gene under control of an Upstream Activator Sequence (UAS) stably integrated into HEK293 cells was used to screen the Tox21 10K compound library. The cytotoxicity of the Tox21 compound library against the AR-bla cell line was tested in parallel by measuring the cell viability using CellTiter-Glo assay in the same wells.
Tox21 Assay Protocol Summary:
AR-bla cells were dispensed at 2,000 cells/5 uL of assay medium per well into black wall/clear-bottom 1536-well plates using a Multidrop Combi (ThermoFisher Scientific, Waltham, MA) dispenser. After the assay plates were incubated at a 37C and 5% CO2 for 4 hr, 23 nL of compounds dissolved in DMSO, positive controls or DMSO only was transferred to the assay plate by a Pintool station (Kalypsys, San Diego, CA), followed by addition of 1 uL of agonist (R1881) in culture medium using a Bioraptr Flying Reagent Dispenser (FRD) workstation (Beckman Coulter, Indianapolis, IN, USA). The plates were incubated at a 37C and 5% CO2 for 16 h. After 1 uL of LiveBLAzerTM B/G FRET substrate was added using a Bioraptr FRD, the plates were incubated at room temperature for 2 h and fluorescence intensity was measured by an Envision plate reader (PerkinElmer, Shelton, CT). For cell viability readout that measures cytotoxicity, 4 ul/well of CellTiter-Glo reagent was added into the assay plates using a Bioraptr FRD. After 30 min incubation at room temperature, the luminescence intensity in the plates was measured using a ViewLux (PerkinElmer) plate reader.
With `CC(O)[C@@H]1NC(=O)[C@H](CCCCN)NC(=O)[C@@H](Cc2c[nH]c3ccccc23)NC(=O)[C@H](Cc2ccccc2)NC(=O)[C@@H](NC(=O)[C@H](N)Cc2ccccc2)CSSC[C@@H](C(=O)N[C@H](CO)[C@@H](C)O)NC1=O` (stereo not given in full) the Potency was “inactive”. In the case of `CCCCC(=O)O[C@H]1CC[C@H]2[C@@H]3CCc4cc(O)ccc4[C@H]3CC[C@]12C`, the Potency is reported as “inactive”. For `CCOC(=O)CCC(=O)O[C@H]1[C@H](O[C@@H]2[C@@H](C)[C@H](O[C@H]3C[C@@](C)(OC)[C@@H](O)[C@H](C)O3)[C@@H](C)C(=O)O[C@H](CC)[C@@](C)(O)[C@H](O)[C@@H](C)C(=O)[C@H](C)C[C@@]2(C)O)O[C@H](C)C[C@@H]1N(C)C`, the Potency was “inactive”. With `COC(=O)CC[C@H](N)C(=O)O` the Potency was “inactive”. In the case of `NCCC[C@H](N)CC(=O)N[C@H]1CNC(=O)[C@H]([C@H]2C[C@H](O)NC(N)=N2)NC(=O)/C(=C/NC(N)=O)NC(=O)[C@H](CO)NC(=O)[C@H](CO)NC1=O` (β3hOrn-[Dap]SS[ΔAla(Z-3-ureido)][X5]; lactam 1-C), the Potency is reported as “inactive”. With `c1cnc2cc3c(cc2n1)[C@@H]1CNC[C@H]3C1` the Potency was “inactive”. In the case of `CC(C)(C)CC(C)(C)c1cc(Cc2cc(C(C)(C)CC(C)(C)C)cc(-n3nc4ccccc4n3)c2O)c(O)c(-n2nc3ccccc3n2)c1`, the Potency is reported as “inactive”. In the case of `CCCCCCCCCCCCCC[n+]1ccc(C)cc1`, the Potency is reported as 6.01 µM (active). With `CNC(=O)c1c(I)c(C(=O)NCC(=O)Nc2c(I)c(C(=O)O)c(I)c(C(=O)NCCO)c2I)c(I)c(N(C)C(C)=O)c1I` the Potency was “inactive”. For `CC(=O)OC[C@H]1O[C@@H](O[C@H]2[C@H](O)[C@@H](OC(=O)c3ccccc3C(=O)O)[C@H](O)O[C@@H]2COC(C)=O)[C@H](O)[C@@H](OC(=O)c2ccccc2C(=O)O)[C@@H]1O`, the Potency was “inactive”. For `COCC1=C(C(=O)OC(C)OC(=O)OC(C)C)N2C(=O)[C@@H](NC(=O)/C(=N\OC)c3csc(N)n3)[C@H]2SC1` (stereo not given in full), the Potency was “inactive”. In the case of `CCSc1ccc2c(c1)N(CCCN1CCN(C)CC1)c1ccccc1S2`, the Potency is reported as “inactive”. For `COc1cc(/C=C/C(=O)N2CCN(CC(=O)N3CCCC3)CC2)cc(OC)c1OC`, the Potency was “inactive”. In the case of `CCCCCCCCCCCCCCCCSCC(COC)COP(=O)([O-])OCC[N+](C)(C)C` (stereo not given), the Potency is reported as “inactive”. With `O=C(Cc1cccs1)N[C@@H]1C(=O)N2C(C(=O)[O-])=C(C[n+]3ccccc3)CS[C@H]12` the Potency was “inactive”. For `O=C(O)CC/C=C\CC[C@@H]1[C@@H](N2CCCCC2)[C@@H](O)C[C@@H]1OCc1ccc(-c2ccccc2)cc1`, the Potency was “inactive”. For `CS(=O)(=O)Nc1cc2occ(NC=O)c(=O)c2cc1Oc1ccccc1`, the Potency was “inactive”. With `O=C(O)c1ccc(NC(=O)[C@H](Cc2ccc(O)cc2)NC(=O)c2ccccc2)cc1` the Potency was “inactive”. For `CCC(CN)CC(C)CCNCC(O)CNCC(C)CC(CC)CN` (stereo not given), the Potency was “inactive”. For `CCCCCCCN(CC)CCCC(O)c1ccc(NS(C)(=O)=O)cc1` (stereo not given), the Potency was “inactive”. With `CS(=O)(=O)OCC(O)C(O)COS(C)(=O)=O` (stereo not given) the Potency was “inactive”. With `NC(=O)OCC(O)COc1ccc(Cl)cc1` (stereo not given) the Potency was “inactive”. For `N[C@@H](C(=O)N[C@@H]1C(=O)N2C(C(=O)O)=C(Cl)CC[C@H]12)c1ccccc1`, the Potency was “inactive”. For `O=C(Nc1ccc(/C=C/c2ccc(NC(=O)c3cc(S(=O)(=O)O)c4cccnc4c3O)cc2S(=O)(=O)O)c(S(=O)(=O)O)c1)c1cc(S(=O)(=O)O)c2cccnc2c1O`, the Potency was “inactive”. In the case of `CN1c2cc(O)c(N=NC(N)=O)cc2CC1S(=O)(=O)O` (stereo not given), the Potency is reported as “inactive”. In the case of `c1ccc2c(CCC3CCNCC3)c[nH]c2c1`, the Potency is reported as “inactive”. With `CCCC1([C@H](O)C/C=C/[C@H]2[C@H](O)CC(=O)[C@@H]2CCCCCCC(=O)OC)CCC1` the Potency was 16.9 µM (active). For `CC[C@H](C)[C@@H]1NC(=O)[C@H](Cc2ccc(O)cc2)NC(=O)[C@@H](N)CSSC[C@@H](C(=O)N2CCC[C@H]2C(=O)N[C@@H](CC(C)C)C(=O)NCC(N)=O)NC(=O)[C@H](CC(N)=O)NC(=O)[C@H](CCC(N)=O)NC1=O`, the Potency was “inactive”. With `O=C(O)c1cc(O)c2c(c1)[O][Bi][O]2` the Potency was “inactive”. With `CC(=O)[C@@]1(O)CC[C@H]2[C@@H]3C=C(Cl)C4=CC(=O)[C@@H]5C[C@@H]5[C@]4(C)[C@H]3CC[C@@]21C` the Potency was “inactive”. For `CCOc1cc(-c2nccc3cc(OC)c(OC)cc23)cc(OCC)c1OCC`, the Potency was “inactive”. For `CSc1nc2cc(Oc3cccc(Cl)c3Cl)c(Cl)cc2[nH]1`, the Potency was “inactive”. With `O=C(O)C1=C(CSc2nnnn2CS(=O)(=O)O)CS[C@@H]2[C@H](NC(=O)[C@H](O)c3ccccc3)C(=O)N12` the Potency was “inactive”. In the case of `CC(CN(C)C)CN1c2ccccc2Sc2ccc(C(F)(F)F)cc21` (stereo not given), the Potency is reported as “inactive”. In the case of `[O]=[Bi][O]C(=O)[O][Bi]=[O]`, the Potency is reported as “inactive”. With `OCCO[C@@H]1[C@@H](O)[C@H](O)[C@@H](CO)O[C@@H]1O` the Potency was “inactive”. For `C[N+](C)(CCCCCC[N+](C)(C)C1c2ccccc2-c2ccccc21)C1c2ccccc2-c2ccccc21`, the Potency was “inactive”. In the case of `CN(C)CCOc1ccccc1Cc1ccccc1` (tested in a mixture with another compound), the Potency is reported as “inactive”. In the case of `N[C@H](CC(=O)O)C(=O)O`, the Potency is reported as “inactive”. For `NS(=O)(=O)c1cc2c(cc1Cl)NC(Cc1ccccc1)NS2(=O)=O` (stereo not given), the Potency was “inactive”.
